Measured values reported in the supplement of paper PMC11732987, “Enantioselective OTUD7B fragment discovery through chemoproteomics screening and high-throughput optimisation” (Communications Chemistry, 2025).

Assays:
Assay in all cases: log2 ratio of Biotin-Ahx-Ub-VS probe labelling (fragment/DMSO); higher = less target engagement (more negative = stronger competition), active = hit call of the paper (q ≤ 0.05, log2 ratio ≤ -1)
Details in all cases: compound concentration: 200 uM; treatment time: 3 h
[1] = target: T1, USP42 (UniProt Q9H9J4)
T1 sequence (whole entry): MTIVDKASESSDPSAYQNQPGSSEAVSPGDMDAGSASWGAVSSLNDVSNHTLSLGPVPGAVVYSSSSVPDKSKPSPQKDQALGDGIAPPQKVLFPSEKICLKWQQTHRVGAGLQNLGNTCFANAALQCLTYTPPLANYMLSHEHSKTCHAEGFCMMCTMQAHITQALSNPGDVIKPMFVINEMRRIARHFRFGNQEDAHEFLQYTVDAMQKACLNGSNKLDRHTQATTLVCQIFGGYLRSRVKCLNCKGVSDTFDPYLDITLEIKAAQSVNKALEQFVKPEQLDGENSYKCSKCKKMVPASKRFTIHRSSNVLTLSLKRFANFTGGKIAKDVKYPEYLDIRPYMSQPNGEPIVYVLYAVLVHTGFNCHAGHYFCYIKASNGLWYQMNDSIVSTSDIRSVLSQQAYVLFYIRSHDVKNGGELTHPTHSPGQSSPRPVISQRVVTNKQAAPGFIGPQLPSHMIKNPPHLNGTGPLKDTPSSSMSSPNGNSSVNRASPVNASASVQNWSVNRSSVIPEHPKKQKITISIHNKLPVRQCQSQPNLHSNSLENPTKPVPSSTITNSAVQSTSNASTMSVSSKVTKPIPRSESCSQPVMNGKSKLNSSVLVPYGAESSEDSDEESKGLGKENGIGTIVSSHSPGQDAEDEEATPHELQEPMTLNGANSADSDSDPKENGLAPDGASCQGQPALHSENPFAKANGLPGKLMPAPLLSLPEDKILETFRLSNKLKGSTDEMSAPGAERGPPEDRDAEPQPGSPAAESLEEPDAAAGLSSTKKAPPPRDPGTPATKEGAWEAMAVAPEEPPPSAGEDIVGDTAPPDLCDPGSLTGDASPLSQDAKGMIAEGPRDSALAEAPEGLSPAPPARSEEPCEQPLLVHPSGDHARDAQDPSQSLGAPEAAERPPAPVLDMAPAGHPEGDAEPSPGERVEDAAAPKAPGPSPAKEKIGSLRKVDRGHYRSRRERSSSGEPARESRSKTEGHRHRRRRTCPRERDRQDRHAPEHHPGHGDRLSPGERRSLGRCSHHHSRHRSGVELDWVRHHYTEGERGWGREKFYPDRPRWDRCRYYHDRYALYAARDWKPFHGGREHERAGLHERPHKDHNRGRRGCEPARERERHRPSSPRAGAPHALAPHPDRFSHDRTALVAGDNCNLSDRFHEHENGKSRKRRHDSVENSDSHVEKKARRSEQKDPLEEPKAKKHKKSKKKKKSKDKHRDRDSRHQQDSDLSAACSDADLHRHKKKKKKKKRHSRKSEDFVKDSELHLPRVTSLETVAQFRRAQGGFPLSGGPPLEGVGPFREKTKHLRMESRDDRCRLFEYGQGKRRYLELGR
How it was run: (§1)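 Using Biotin-Ahx-Ub-VS at 0.5 µM final for 1 h, DUBs were labelled in HEK293T lysate (495 µg per sample) that had first been treated in triplicate with fragment at 200 µM or vehicle for 3 h. NeutrAvidin enrichment, LysC and trypsin digestion and diaPASEF LC-MS/MS followed. Spectronaut label-free quantities were global-median-normalised. Values are average log2 fragment/vehicle ratios by unpaired t-test, using proteins with ≥2 unique peptides.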

[2] = target: USP46 (UniProt P62068)
How it was run: as §1

[3] = target: T2, USP47 (UniProt Q96K76)
T2 sequence (whole entry): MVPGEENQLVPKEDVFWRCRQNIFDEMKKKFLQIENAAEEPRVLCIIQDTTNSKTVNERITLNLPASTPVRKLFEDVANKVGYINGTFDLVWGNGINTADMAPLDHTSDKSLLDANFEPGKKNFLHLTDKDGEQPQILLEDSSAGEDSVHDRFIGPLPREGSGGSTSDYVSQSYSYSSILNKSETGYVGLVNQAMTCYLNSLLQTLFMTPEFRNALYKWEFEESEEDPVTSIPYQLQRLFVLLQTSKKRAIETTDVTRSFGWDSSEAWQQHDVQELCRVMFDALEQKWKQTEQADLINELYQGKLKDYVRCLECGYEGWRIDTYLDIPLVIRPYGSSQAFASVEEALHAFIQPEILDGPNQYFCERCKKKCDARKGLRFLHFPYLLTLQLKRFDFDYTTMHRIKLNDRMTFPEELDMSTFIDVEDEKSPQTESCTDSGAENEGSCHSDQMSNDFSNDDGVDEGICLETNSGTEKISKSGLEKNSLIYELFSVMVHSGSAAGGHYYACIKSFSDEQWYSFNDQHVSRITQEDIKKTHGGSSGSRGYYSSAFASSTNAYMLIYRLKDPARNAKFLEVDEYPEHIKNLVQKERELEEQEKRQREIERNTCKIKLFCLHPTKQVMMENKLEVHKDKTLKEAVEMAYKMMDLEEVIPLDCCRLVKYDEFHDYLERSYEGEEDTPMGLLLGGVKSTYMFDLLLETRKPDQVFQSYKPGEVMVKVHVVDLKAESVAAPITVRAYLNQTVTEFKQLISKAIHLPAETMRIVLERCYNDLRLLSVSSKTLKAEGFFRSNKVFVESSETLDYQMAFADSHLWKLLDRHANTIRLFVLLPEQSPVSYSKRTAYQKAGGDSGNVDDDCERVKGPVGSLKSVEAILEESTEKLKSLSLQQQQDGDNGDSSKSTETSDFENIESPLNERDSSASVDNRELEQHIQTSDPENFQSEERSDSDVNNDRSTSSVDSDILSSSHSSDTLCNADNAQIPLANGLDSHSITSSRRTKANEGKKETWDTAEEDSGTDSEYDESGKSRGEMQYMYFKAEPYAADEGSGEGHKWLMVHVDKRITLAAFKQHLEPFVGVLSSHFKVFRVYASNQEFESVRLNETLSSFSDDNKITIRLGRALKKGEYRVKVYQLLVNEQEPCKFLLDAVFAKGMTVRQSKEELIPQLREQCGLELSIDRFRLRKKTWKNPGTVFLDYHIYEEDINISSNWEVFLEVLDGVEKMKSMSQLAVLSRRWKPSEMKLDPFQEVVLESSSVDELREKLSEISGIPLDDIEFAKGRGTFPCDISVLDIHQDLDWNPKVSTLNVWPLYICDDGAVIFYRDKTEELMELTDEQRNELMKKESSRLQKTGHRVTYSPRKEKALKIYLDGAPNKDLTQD
How it was run: as §1

[4] = target: T3, USP48 (UniProt Q86UV5)
T3 sequence (whole entry): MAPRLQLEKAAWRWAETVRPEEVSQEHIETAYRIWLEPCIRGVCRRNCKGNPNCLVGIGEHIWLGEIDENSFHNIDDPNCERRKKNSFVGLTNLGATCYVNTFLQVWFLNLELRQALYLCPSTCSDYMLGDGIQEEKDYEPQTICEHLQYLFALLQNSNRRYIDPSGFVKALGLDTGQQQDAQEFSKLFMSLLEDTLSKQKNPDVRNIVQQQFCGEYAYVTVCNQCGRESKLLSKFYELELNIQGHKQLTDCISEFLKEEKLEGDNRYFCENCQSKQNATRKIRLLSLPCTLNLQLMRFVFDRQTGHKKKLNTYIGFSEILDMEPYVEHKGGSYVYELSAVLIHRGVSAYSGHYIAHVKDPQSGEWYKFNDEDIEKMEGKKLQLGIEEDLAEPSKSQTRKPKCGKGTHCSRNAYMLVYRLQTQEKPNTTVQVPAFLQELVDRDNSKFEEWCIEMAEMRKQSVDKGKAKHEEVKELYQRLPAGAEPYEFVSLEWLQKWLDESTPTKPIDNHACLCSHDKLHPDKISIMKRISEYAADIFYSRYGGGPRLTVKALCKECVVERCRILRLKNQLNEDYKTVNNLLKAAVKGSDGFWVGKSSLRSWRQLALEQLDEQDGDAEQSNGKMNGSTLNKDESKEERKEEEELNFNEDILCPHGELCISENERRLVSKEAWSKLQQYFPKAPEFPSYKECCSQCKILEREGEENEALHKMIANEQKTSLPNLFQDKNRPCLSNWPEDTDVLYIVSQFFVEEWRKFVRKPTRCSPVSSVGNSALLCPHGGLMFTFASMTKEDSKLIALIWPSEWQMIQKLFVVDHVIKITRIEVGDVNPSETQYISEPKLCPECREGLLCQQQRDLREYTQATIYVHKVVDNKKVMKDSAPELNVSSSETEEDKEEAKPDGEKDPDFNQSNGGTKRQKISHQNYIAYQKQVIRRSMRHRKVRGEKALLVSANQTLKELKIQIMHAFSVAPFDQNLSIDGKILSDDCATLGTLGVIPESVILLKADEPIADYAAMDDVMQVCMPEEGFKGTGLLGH
How it was run: as §1

[5] = target: T4, USP5 (UniProt P45974)
T4 sequence (whole entry): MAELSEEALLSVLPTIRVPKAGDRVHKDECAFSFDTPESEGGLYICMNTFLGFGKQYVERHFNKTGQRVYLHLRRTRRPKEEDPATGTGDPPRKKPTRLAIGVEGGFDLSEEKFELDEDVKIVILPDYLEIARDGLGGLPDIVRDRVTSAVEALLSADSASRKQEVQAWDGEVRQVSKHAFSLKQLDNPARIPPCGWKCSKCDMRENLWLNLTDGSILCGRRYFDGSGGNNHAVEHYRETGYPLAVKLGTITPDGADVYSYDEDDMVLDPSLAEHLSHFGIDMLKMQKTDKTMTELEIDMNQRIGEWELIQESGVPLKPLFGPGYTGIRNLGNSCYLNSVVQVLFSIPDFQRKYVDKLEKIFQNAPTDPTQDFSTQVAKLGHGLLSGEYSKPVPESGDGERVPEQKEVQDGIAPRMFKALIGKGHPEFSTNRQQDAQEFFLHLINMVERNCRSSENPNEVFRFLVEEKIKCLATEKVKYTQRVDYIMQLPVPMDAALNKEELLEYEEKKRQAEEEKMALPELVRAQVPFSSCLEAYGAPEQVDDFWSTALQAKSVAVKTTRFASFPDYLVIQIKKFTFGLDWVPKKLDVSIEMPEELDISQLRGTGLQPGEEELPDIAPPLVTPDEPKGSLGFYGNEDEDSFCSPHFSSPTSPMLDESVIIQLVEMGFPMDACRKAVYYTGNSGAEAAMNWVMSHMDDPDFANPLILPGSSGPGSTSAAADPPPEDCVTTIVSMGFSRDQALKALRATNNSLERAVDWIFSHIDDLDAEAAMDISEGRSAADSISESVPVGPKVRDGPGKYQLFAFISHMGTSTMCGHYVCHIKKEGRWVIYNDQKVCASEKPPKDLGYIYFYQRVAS
How it was run: as §1

[6] = target: USP54 (UniProt Q70EL1)
How it was run: as §1

[7] = target: USP7 (UniProt Q93009)
How it was run: as §1

[8] = target: T5, USP8 (UniProt P40818)
T5 sequence (whole entry): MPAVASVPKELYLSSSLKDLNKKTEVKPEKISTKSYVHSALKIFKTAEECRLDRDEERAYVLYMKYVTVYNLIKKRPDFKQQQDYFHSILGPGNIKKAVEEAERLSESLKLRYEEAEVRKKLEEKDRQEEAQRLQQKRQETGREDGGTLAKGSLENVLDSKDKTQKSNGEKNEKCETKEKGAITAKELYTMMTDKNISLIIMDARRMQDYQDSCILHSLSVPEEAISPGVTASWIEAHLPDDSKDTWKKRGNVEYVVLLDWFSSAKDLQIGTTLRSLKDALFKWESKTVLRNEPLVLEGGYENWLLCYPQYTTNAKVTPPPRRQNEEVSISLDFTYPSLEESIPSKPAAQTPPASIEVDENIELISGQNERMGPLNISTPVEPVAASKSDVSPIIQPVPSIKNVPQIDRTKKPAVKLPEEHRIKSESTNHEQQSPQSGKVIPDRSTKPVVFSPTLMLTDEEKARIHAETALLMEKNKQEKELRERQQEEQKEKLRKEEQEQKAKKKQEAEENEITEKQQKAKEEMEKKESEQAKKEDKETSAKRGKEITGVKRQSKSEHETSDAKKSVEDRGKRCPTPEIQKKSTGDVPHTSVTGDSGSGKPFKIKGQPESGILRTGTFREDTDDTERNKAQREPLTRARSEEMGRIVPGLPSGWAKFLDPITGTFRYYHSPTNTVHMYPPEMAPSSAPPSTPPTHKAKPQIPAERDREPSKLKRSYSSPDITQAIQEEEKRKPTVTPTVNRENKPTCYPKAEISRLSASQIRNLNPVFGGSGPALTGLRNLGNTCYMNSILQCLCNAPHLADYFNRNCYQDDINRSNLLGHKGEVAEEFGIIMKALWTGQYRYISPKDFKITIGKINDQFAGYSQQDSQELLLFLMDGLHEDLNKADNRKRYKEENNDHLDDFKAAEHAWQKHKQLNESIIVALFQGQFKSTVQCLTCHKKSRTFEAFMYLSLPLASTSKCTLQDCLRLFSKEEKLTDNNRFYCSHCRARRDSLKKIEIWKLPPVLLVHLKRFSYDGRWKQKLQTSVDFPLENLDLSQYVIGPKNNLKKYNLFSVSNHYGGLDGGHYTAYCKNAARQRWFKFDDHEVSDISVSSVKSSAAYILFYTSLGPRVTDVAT
How it was run: as §1

Measured: log2 ratio of Biotin-Ahx-Ub-VS probe labelling

Chain of USP46 (P62068 whole entry): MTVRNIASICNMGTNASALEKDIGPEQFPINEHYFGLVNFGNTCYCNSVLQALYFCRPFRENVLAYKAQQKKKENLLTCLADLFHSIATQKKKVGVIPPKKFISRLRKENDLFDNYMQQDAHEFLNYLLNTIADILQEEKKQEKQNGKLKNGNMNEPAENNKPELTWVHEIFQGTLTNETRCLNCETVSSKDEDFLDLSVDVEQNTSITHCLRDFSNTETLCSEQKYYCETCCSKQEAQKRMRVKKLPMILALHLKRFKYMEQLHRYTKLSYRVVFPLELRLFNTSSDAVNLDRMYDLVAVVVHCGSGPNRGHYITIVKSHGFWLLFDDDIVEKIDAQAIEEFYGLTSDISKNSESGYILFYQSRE
Chain of USP54 (Q70EL1 whole entry): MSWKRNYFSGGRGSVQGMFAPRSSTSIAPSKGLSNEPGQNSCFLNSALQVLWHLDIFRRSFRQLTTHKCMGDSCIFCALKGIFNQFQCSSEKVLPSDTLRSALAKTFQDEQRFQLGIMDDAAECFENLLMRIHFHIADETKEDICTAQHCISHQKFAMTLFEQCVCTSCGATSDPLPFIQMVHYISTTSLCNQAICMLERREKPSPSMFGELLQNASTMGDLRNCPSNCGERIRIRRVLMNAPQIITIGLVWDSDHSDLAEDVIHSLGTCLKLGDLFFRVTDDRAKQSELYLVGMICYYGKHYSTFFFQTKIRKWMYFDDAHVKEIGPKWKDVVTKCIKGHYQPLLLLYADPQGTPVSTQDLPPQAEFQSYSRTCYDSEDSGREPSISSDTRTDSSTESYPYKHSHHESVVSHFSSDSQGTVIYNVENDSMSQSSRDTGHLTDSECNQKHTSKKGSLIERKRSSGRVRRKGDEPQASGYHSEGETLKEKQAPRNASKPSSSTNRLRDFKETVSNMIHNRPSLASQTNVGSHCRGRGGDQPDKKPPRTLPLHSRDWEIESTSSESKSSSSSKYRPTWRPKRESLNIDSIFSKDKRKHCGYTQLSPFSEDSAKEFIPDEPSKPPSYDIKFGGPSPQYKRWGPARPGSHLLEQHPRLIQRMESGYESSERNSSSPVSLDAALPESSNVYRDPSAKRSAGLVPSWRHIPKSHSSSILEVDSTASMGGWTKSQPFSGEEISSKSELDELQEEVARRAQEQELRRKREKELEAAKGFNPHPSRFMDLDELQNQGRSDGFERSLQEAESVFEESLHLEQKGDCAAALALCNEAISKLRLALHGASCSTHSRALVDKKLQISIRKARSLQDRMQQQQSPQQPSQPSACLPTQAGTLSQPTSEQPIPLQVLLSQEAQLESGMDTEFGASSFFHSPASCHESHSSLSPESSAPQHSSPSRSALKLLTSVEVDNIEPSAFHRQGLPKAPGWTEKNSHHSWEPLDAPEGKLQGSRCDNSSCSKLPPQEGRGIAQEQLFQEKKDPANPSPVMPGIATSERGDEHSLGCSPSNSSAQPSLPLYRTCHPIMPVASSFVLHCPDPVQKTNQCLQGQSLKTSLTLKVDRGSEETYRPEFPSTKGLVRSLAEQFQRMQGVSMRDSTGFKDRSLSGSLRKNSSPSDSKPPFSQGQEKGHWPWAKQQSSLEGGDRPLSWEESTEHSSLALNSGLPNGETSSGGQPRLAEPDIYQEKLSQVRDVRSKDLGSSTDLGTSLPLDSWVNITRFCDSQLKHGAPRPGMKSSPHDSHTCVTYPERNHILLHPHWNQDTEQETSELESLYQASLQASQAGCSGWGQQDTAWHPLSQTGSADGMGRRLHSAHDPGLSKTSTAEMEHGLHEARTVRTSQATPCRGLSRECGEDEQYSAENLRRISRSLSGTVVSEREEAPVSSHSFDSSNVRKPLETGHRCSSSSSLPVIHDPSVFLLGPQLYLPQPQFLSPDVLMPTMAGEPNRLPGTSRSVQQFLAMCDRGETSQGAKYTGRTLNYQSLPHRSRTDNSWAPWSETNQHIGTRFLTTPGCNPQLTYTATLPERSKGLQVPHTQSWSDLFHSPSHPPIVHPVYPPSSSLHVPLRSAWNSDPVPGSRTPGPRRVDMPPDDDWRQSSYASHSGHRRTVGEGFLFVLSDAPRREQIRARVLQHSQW
Chain of USP7 (Q93009 whole entry, looked up): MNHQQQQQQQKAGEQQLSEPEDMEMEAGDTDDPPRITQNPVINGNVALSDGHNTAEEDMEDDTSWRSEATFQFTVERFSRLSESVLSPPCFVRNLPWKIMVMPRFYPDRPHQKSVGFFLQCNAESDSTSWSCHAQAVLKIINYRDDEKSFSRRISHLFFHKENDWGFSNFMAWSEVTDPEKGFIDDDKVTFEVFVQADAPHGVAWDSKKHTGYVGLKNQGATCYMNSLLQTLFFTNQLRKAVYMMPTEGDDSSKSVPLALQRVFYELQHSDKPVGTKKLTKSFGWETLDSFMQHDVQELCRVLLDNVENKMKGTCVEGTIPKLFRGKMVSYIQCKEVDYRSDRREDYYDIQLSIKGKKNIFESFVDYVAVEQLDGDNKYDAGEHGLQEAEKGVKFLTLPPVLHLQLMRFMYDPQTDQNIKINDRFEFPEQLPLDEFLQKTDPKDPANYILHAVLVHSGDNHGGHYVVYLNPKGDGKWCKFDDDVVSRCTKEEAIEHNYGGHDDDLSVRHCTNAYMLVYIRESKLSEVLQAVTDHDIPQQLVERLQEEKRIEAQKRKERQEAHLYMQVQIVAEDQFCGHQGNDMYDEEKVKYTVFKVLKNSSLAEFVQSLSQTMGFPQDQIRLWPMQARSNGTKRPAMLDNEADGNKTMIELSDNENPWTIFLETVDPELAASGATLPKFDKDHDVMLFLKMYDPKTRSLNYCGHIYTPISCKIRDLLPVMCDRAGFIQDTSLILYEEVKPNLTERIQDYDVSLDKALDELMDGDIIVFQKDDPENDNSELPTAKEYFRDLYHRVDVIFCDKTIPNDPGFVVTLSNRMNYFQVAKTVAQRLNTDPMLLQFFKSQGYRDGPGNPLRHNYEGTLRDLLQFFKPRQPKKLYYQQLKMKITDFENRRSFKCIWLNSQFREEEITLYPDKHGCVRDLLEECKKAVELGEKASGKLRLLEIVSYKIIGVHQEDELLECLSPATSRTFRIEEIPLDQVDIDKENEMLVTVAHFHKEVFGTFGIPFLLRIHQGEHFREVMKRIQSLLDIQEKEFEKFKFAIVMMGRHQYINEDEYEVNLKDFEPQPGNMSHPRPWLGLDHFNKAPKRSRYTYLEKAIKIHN

CC(NC(=O)CCl)c1noc(Cc2ccccc2)n1 (stereo not drawn)
inactive: [1] 0.115 | [2] -0.0371 | [3] 0.0165 | [4] -0.394 | [5] -0.388 | [6] 0.507 | [7] -0.475 | [8] -0.579
